“And” between values parts separate entries of the source, which are not always exact repeats. Identical values can stand only once. Out of some 5,500 compounds screened, about 2,000 (36%) were called active. Roughly 18% stayed inconclusive and do not appear here. Rule as the data show it: active = normalized growth mostly below about 0.91 (no sharp cut-off); inconclusive = no clear call, values can overlap the other calls; inactive = mostly above about 0.92. The list shows a part of the results.
Assay: chemical genetic growth profiling, strain panel (AID 1159580);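 also: tested at 20 µM; growth read once vehicle control cultures reached saturation at 30 °C; 1 = growth at the plate median or of vehicle wells; lower values mean less growth of the strain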
Settings: growth OD

Measured: normalized growth

CN(C)c1nc(N(C)C)nc(N(C)C)n1
inactive: S. cerevisiae deletion strains, locus YKL009W, strain mrt4, hits give low values 1 | S. cerevisiae deletion strains, locus YKL068W, hits give low values 1.01 | S. cerevisiae deletion strains, locus YKL085W, strain MDH1 (second series), hits give low values 1.01 | S. cerevisiae deletion strains, locus YKL085W, strain MDH1, hits give low values 1.01 | S. cerevisiae deletion strains, locus YKL160W, strain elf1, hits give low values 0.985 | S. cerevisiae deletion strains, locus YKL190W, strain CNB1, hits give low values 1.01 | S. cerevisiae deletion strains, locus YKR001C, strain vps1, hits give low values 1.01 | S. cerevisiae deletion strains, locus YKR026C, strain gcn3, hits give low values 0.978 | S. cerevisiae deletion strains, locus YKR091W, strain srl3, hits give low values 0.962 | S. cerevisiae deletion strains, locus YLL001W, strain dnm1, hits give low values 0.969 | S. cerevisiae deletion strains, locus YLL026W, hits give low values 0.977 | S. cerevisiae deletion strains, locus YLL041C, strain sdh2, hits give low values 0.983 | S. cerevisiae deletion strains, locus YLR027C, strain aat2, hits give low values 0.969 | S. cerevisiae deletion strains, locus YLR039C, strain RIC1, hits give low values 0.964 | S. cerevisiae deletion strains, locus YLR058C, strain SHM2, hits give low values 1.01 | S. cerevisiae deletion strains, locus YLR102C, strain apc9, hits give low values 1.01 | S. cerevisiae deletion strains, locus YLR113W, strain HOG1, hits give low values 0.948 | S. cerevisiae deletion strains, locus YLR221C, strain rsa3, hits give low values 0.945 | S. cerevisiae deletion strains, locus YLR258W, strain gsy2, hits give low values 0.987 | S. cerevisiae deletion strains, locus YLR262C, strain YPT6 (second series), hits give low values 0.932 | S. cerevisiae deletion strains, locus YLR262C, strain YPT6, hits give low values 0.986 | S. cerevisiae deletion strains, locus YLR268W, strain sec22, hits give low values 1.02 | S. cerevisiae deletion strains, locus YLR320W, strain mms22, hits give low values 0.949 | S. cerevisiae deletion strains, locus YLR330W, strain CHS5, hits give low values 1.01 | S. cerevisiae deletion strains, locus YLR342W, strain FKS1 (second series), hits give low values 1 | S. cerevisiae deletion strains, locus YLR342W, strain FKS1, hits give low values 0.968 | S. cerevisiae deletion strains, locus YLR357W, strain rsc2, hits give low values 0.978 | S. cerevisiae deletion strains, locus YLR370C, strain arc18, hits give low values 0.964 | S. cerevisiae deletion strains, locus YLR371W, strain rom2, hits give low values 1.01 | S. cerevisiae deletion strains, locus YLR384C, strain iki3, hits give low values 0.951 | S. cerevisiae deletion strains, locus YLR418C, strain cdc73, hits give low values 1.05 | S. cerevisiae deletion strains, locus YML016C, strain PPZ1, hits give low values 1.01 | S. cerevisiae deletion strains, locus YML032C, strain rad52, hits give low values 1.02 | S. cerevisiae deletion strains, locus YML120C, strain ndi1, hits give low values 0.952 | S. cerevisiae deletion strains, locus YML124C, strain tub3, hits give low values 1.02 | S. cerevisiae deletion strains, locus YMR058W, strain fet3, hits give low values 0.969 | S. cerevisiae deletion strains, locus YMR078C, strain ctf18, hits give low values 1.02 | S. cerevisiae deletion strains, locus YMR125W, strain sto1, hits give low values 0.97 | S. cerevisiae deletion strains, locus YMR129W, hits give low values 0.992 | S. cerevisiae deletion strains, locus YMR205C, strain PFK2, hits give low values 0.945 | S. cerevisiae deletion strains, locus YMR223W, strain ubp8, hits give low values 1.02 | S. cerevisiae deletion strains, locus YMR231W, strain pep5, hits give low values 0.979 | S. cerevisiae deletion strains, locus YMR263W, strain SAP30, hits give low values 1.01 | S. cerevisiae deletion strains, locus YMR307W, strain GAS1, hits give low values 1.03 and 1.01 | S. cerevisiae deletion strains, locus YNL067W, strain RPL9B, hits give low values 1 | S. cerevisiae deletion strains, locus YNL071W, strain lat1, hits give low values 0.982 | S. cerevisiae deletion strains, locus YNL128W, strain TEP1, hits give low values 1.02 | S. cerevisiae deletion strains, locus YNL153C, strain GIM3, hits give low values 0.995 | S. cerevisiae deletion strains, locus YNL175C, strain NOP13, hits give low values 0.992 | S. cerevisiae deletion strains, locus YNL183C, strain NPR1, hits give low values 0.92 | S. cerevisiae deletion strains, locus YNL197C, strain WHI3, hits give low values 0.997 | S. cerevisiae deletion strains, locus YNL209W, strain ssb2, hits give low values 0.978 | S. cerevisiae deletion strains, locus YNL224C, strain SQS1, hits give low values 0.993 | S. cerevisiae deletion strains, locus YNL233W, strain BNI4, hits give low values 1 | S. cerevisiae deletion strains, locus YNL248C, strain rpa49, hits give low values 0.959 | S. cerevisiae deletion strains, locus YNL250W, strain rad50, hits give low values 1.04 | S. cerevisiae deletion strains, locus YNL271C, strain bni1, hits give low values 1.02 | S. cerevisiae deletion strains, locus YNL298W, strain CLA4, hits give low values 1.02 | S. cerevisiae deletion strains, locus YNL307C, strain MCK1, hits give low values 1.02 | S. cerevisiae deletion strains, locus YNL322C, strain KRE1 (second series), hits give low values 0.954 | S. cerevisiae deletion strains, locus YNL322C, strain KRE1, hits give low values 0.996 | S. cerevisiae deletion strains, locus YNR049C, strain mso1, hits give low values 0.96 | S. cerevisiae deletion strains, locus YNR052C, strain pop2, hits give low values 1.02 | S. cerevisiae deletion strains, locus YOL006C, strain TOP1, hits give low values 1 | S. cerevisiae deletion strains, locus YOL012C, strain htz1 0.788 | S. cerevisiae deletion strains, locus YOL147C, strain pex11, hits give low values 1.02 | S. cerevisiae deletion strains, locus YOR001W, strain rrp6, hits give low values 0.987 | S. cerevisiae deletion strains, locus YOR061W, strain CKA2, hits give low values 1.01 | S. cerevisiae deletion strains, locus YOR069W, strain VPS5, hits give low values 1 | S. cerevisiae deletion strains, locus YOR070C, strain gyp1, hits give low values 0.984 | S. cerevisiae deletion strains, locus YOR080W, strain dia2, hits give low values 0.974 | S. cerevisiae deletion strains, locus YOR083W, strain WHI5 (second series), hits give low values 1.03 | S. cerevisiae deletion strains, locus YOR083W, strain WHI5, hits give low values 0.956 | S. cerevisiae deletion strains, locus YOR106W, strain vam3, hits give low values 0.928 | S. cerevisiae deletion strains, locus YOR136W, strain idh2, hits give low values 1.02 | S. cerevisiae deletion strains, locus YOR144C, strain elg1, hits give low values 1.01 | S. cerevisiae deletion strains, locus YOR184W, strain ser1, hits give low values 1.02 | S. cerevisiae deletion strains, locus YOR231W, strain MKK1, hits give low values 0.962 | S. cerevisiae deletion strains, locus YOR265W, strain rbl2, hits give low values 0.971 | S. cerevisiae deletion strains, locus YOR270C, strain vph1, hits give low values 0.953 | S. cerevisiae deletion strains, locus YOR290C, strain snf2, hits give low values 0.919 | S. cerevisiae deletion strains, locus YOR316C, strain cot1, hits give low values 1.02 | S. cerevisiae deletion strains, locus YPL051W, strain arl3, hits give low values 0.979 | S. cerevisiae deletion strains, locus YPL055C, strain LGE1, hits give low values 1.01 | S. cerevisiae deletion strains, locus YPL078C, strain atp4, hits give low values 0.975 | S. cerevisiae deletion strains, locus YPL106C, strain sse1, hits give low values 0.951 | S. cerevisiae deletion strains, locus YPL240C, strain hsp82, hits give low values 0.974 | S. cerevisiae deletion strains, locus YPL256C, strain CLN2, hits give low values 0.975 | S. cerevisiae deletion strains, locus YPR119W, strain clb2, hits give low values 1.01 | S. cerevisiae deletion strains, locus YPR141C, strain kar3, hits give low values 1.02 | S. cerevisiae deletion strains, locus YPR163C, strain tif3, hits give low values 1.02 | S. cerevisiae deletion strains, locus YPR167C, strain met16, hits give low values 1.01 | S. cerevisiae deletion strains, strain wtn01, hits give low values 1.02 | S. cerevisiae strains, strain wild type, hits give low values 1.01
